Screen size: about 5,500 compounds; about 2,000 (36%) were called active. About 18% were inconclusive and are not listed. Cut-off read from the data, not from the text of the source: active = normalized growth mostly below about 0.91 (no sharp cut-off); inconclusive = no clear call, values can overlap the other calls; inactive = mostly above about 0.92. The list shows a part of the results.
Experiment: chemical genetic growth profiling, strain panel (AID 1159580);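 note: tested at 20 µM; growth read once vehicle control cultures reached saturation at 30 °C; 1 = growth at the plate median or of vehicle wells; lower values mean less growth of the strain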
Conditions: growth OD

Measured: normalized growth

CCCCCCCCCCCCCCCCCCOCC(O)CO (stereo not drawn)
inactive: S. cerevisiae deletion strains, locus YJR043C, strain POL32, stronger effect = lower value 1.01 | S. cerevisiae deletion strains, locus YJR066W, strain TOR1, stronger effect = lower value 0.965 | S. cerevisiae deletion strains, locus YKL009W, strain mrt4, stronger effect = lower value 1.04 | S. cerevisiae deletion strains, locus YKL068W, stronger effect = lower value 1.01 | S. cerevisiae deletion strains, locus YKL085W, strain MDH1 (second series), stronger effect = lower value 0.986 | S. cerevisiae deletion strains, locus YKL085W, strain MDH1, stronger effect = lower value 0.986 | S. cerevisiae deletion strains, locus YKL160W, strain elf1, stronger effect = lower value 1.01 | S. cerevisiae deletion strains, locus YKR001C, strain vps1, stronger effect = lower value 1.04 | S. cerevisiae deletion strains, locus YKR026C, strain gcn3, stronger effect = lower value 1 | S. cerevisiae deletion strains, locus YKR091W, strain srl3, stronger effect = lower value 0.995 | S. cerevisiae deletion strains, locus YLL001W, strain dnm1, stronger effect = lower value 0.997 | S. cerevisiae deletion strains, locus YLL026W, stronger effect = lower value 0.983 | S. cerevisiae deletion strains, locus YLL041C, strain sdh2, stronger effect = lower value 0.997 | S. cerevisiae deletion strains, locus YLR027C, strain aat2, stronger effect = lower value 0.998 | S. cerevisiae deletion strains, locus YLR039C, strain RIC1, stronger effect = lower value 1.04 | S. cerevisiae deletion strains, locus YLR058C, strain SHM2, stronger effect = lower value 0.999 | S. cerevisiae deletion strains, locus YLR102C, strain apc9, stronger effect = lower value 1.01 | S. cerevisiae deletion strains, locus YLR113W, strain HOG1, stronger effect = lower value 0.995 | S. cerevisiae deletion strains, locus YLR221C, strain rsa3, stronger effect = lower value 1 | S. cerevisiae deletion strains, locus YLR258W, strain gsy2, stronger effect = lower value 0.975 | S. cerevisiae deletion strains, locus YLR262C, strain YPT6 (second series), stronger effect = lower value 1 | S. cerevisiae deletion strains, locus YLR262C, strain YPT6, stronger effect = lower value 1.01 | S. cerevisiae deletion strains, locus YLR268W, strain sec22, stronger effect = lower value 1.05 | S. cerevisiae deletion strains, locus YLR320W, strain mms22, stronger effect = lower value 0.979 | S. cerevisiae deletion strains, locus YLR330W, strain CHS5, stronger effect = lower value 1.02 | S. cerevisiae deletion strains, locus YLR342W, strain FKS1 (second series), stronger effect = lower value 1.04 | S. cerevisiae deletion strains, locus YLR342W, strain FKS1, stronger effect = lower value 0.987 | S. cerevisiae deletion strains, locus YLR357W, strain rsc2, stronger effect = lower value 0.932 | S. cerevisiae deletion strains, locus YLR370C, strain arc18, stronger effect = lower value 0.998 | S. cerevisiae deletion strains, locus YLR371W, strain rom2, stronger effect = lower value 1.02 | S. cerevisiae deletion strains, locus YLR384C, strain iki3, stronger effect = lower value 0.986 | S. cerevisiae deletion strains, locus YLR418C, strain cdc73, stronger effect = lower value 0.976 | S. cerevisiae deletion strains, locus YML016C, strain PPZ1, stronger effect = lower value 1.01 | S. cerevisiae deletion strains, locus YML032C, strain rad52, stronger effect = lower value 0.983 | S. cerevisiae deletion strains, locus YML120C, strain ndi1, stronger effect = lower value 1.01 | S. cerevisiae deletion strains, locus YML124C, strain tub3, stronger effect = lower value 1 | S. cerevisiae deletion strains, locus YMR058W, strain fet3, stronger effect = lower value 0.999 | S. cerevisiae deletion strains, locus YMR078C, strain ctf18, stronger effect = lower value 1 | S. cerevisiae deletion strains, locus YMR125W, strain sto1, stronger effect = lower value 0.955 | S. cerevisiae deletion strains, locus YMR129W, stronger effect = lower value 0.989 | S. cerevisiae deletion strains, locus YMR205C, strain PFK2, stronger effect = lower value 0.96 | S. cerevisiae deletion strains, locus YMR223W, strain ubp8, stronger effect = lower value 1.01 | S. cerevisiae deletion strains, locus YMR231W, strain pep5, stronger effect = lower value 0.993 | S. cerevisiae deletion strains, locus YMR263W, strain SAP30, stronger effect = lower value 1 | S. cerevisiae deletion strains, locus YMR307W, strain GAS1, stronger effect = lower value 1.01 | S. cerevisiae deletion strains, locus YNL067W, strain RPL9B, stronger effect = lower value 1.01 | S. cerevisiae deletion strains, locus YNL071W, strain lat1, stronger effect = lower value 1 | S. cerevisiae deletion strains, locus YNL128W, strain TEP1, stronger effect = lower value 1.02 | S. cerevisiae deletion strains, locus YNL183C, strain NPR1, stronger effect = lower value 0.974 | S. cerevisiae deletion strains, locus YNL209W, strain ssb2, stronger effect = lower value 0.999 | S. cerevisiae deletion strains, locus YNL233W, strain BNI4, stronger effect = lower value 1.01 | S. cerevisiae deletion strains, locus YNL248C, strain rpa49, stronger effect = lower value 1.01 | S. cerevisiae deletion strains, locus YNL250W, strain rad50, stronger effect = lower value 1 | S. cerevisiae deletion strains, locus YNL271C, strain bni1, stronger effect = lower value 1 | S. cerevisiae deletion strains, locus YNL298W, strain CLA4, stronger effect = lower value 1 | S. cerevisiae deletion strains, locus YNL307C, strain MCK1, stronger effect = lower value 1.01 | S. cerevisiae deletion strains, locus YNL322C, strain KRE1 (second series), stronger effect = lower value 0.998 | S. cerevisiae deletion strains, locus YNR049C, strain mso1, stronger effect = lower value 0.995 | S. cerevisiae deletion strains, locus YNR052C, strain pop2, stronger effect = lower value 0.999 | S. cerevisiae deletion strains, locus YOL012C, strain htz1 0.72 | S. cerevisiae deletion strains, locus YOL147C, strain pex11, stronger effect = lower value 1 | S. cerevisiae deletion strains, locus YOR001W, strain rrp6, stronger effect = lower value 0.996 | S. cerevisiae deletion strains, locus YOR061W, strain CKA2, stronger effect = lower value 1 | S. cerevisiae deletion strains, locus YOR069W, strain VPS5, stronger effect = lower value 1.01 | S. cerevisiae deletion strains, locus YOR070C, strain gyp1, stronger effect = lower value 0.997 | S. cerevisiae deletion strains, locus YOR080W, strain dia2, stronger effect = lower value 0.977 | S. cerevisiae deletion strains, locus YOR083W, strain WHI5, stronger effect = lower value 1.02 | S. cerevisiae deletion strains, locus YOR106W, strain vam3, stronger effect = lower value 1.01 | S. cerevisiae deletion strains, locus YOR136W, strain idh2, stronger effect = lower value 1.02 | S. cerevisiae deletion strains, locus YOR144C, strain elg1, stronger effect = lower value 1.01 | S. cerevisiae deletion strains, locus YOR184W, strain ser1, stronger effect = lower value 0.995 | S. cerevisiae deletion strains, locus YOR231W, strain MKK1, stronger effect = lower value 1 | S. cerevisiae deletion strains, locus YOR265W, strain rbl2, stronger effect = lower value 0.987 | S. cerevisiae deletion strains, locus YOR270C, strain vph1, stronger effect = lower value 1.03 | S. cerevisiae deletion strains, locus YOR290C, strain snf2, stronger effect = lower value 0.973 | S. cerevisiae deletion strains, locus YOR316C, strain cot1, stronger effect = lower value 0.997 | S. cerevisiae deletion strains, locus YPL051W, strain arl3, stronger effect = lower value 1.01 | S. cerevisiae deletion strains, locus YPL078C, strain atp4, stronger effect = lower value 1.01 | S. cerevisiae deletion strains, locus YPL106C, strain sse1, stronger effect = lower value 0.953 | S. cerevisiae deletion strains, locus YPL240C, strain hsp82, stronger effect = lower value 0.985 | S. cerevisiae deletion strains, locus YPL241C, strain CIN2, stronger effect = lower value 0.998 | S. cerevisiae deletion strains, locus YPL256C, strain CLN2, stronger effect = lower value 0.983 | S. cerevisiae deletion strains, locus YPR119W, strain clb2, stronger effect = lower value 1 | S. cerevisiae deletion strains, locus YPR141C, strain kar3, stronger effect = lower value 1 | S. cerevisiae deletion strains, locus YPR163C, strain tif3, stronger effect = lower value 1.02 | S. cerevisiae deletion strains, locus YPR167C, strain met16, stronger effect = lower value 1.02 | S. cerevisiae deletion strains, strain wtn01, stronger effect = lower value 1.04 | S. cerevisiae strains, strain wild type, stronger effect = lower value 0.995
